From PubChem BioAssay AID938 (National Center for Advancing Translational Sciences (NCATS), 2007) come the findings set out here.

Molecules are shown by their SMILES. “And” between values parts separate entries of the source, which are not always exact repeats. Equal values may be shown once. In all, about 73,000 compounds went through this assay and about 1,800 (2.5%) were called active. Another 13% or so got no clear call; they are omitted. Calls follow the shape of the dose curve; as a rule, active = well fitted activation curve with a large enough effect; inconclusive = small, poorly fitted or top-dose-only effect; inactive = no such curve, though single readings can be large or run the other way. The list comes from a sample in which actives are over-represented; it also holds similar structures and randomly drawn compounds. A call without a number means that no potency is given here.
Potency is read from the fitted curve at half-maximal effect.

The nature of this assay: qHTS Assay for Agonists of the Thyroid Stimulating Hormone Receptor: Activators of Intracellular cAMP Concentrations in Parental HEK 293. Also: nearly all actives have a fitted effect of over 55% in size. The note with it: parental HEK293 CNG cAMP sensor, membrane potential fluorescence; series mostly up to 57.1 µM. In outline: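 Parental HEK 293 cells stably expressing a modified CNG channel (no TSHR) report cAMP rise as membrane depolarization. Membrane potential dye with 100 uM RO 20-1724 was loaded for 60 min at room temperature, then compound added for 30 min; fluorescence read at 590 nm.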
(In general: Quantitative high-throughput screening tests each substance at several concentrations.)
Take `COCn1c(COc2ccccc2)nc2ccccc21`: the activation was 25.1% [at 11.4 µM] (inactive).

Take `Cn1nnnc1SCC(=O)N1CCN(Cc2ccccc2)CC1`: the Potency entry is “inactive”.

Take `Cc1cccc(C(=O)O)c1[N+](=O)[O-]`: the Potency entry is “inactive”.

Turning to `Cc1ccc(C(c2nnnn2C(C)(C)C)N2CCc3ccccc3C2)cc1` (stereo not drawn), the Potency result is “inactive”.

On to `CCOC(=O)c1nc(-c2ccc3c(c2)OCO3)[nH]c1C`, for which the Potency entry is “inactive”.

For the molecule `COc1cccc(Cn2c(=O)c(-c3cc(F)cc(F)c3)nc3cnc(OC)nc32)c1`, the Potency entry was “inactive”.

As to `CCOC(=O)NCc1ccc2c(c1)OCO2`, the Potency result was “inactive”.

Turning to `CC12CCC(C(=O)N3CCN(c4ncccn4)CC3)(c3nc4ccccc4nc31)C2(C)C` (stereo not drawn), the Potency entry is “inactive”.

As for `N/C(=N\c1nc2ccccc2o1)NC(=O)C(Cc1ccccc1)N1C(=O)c2ccccc2C1=O` (stereo not drawn), the Potency entry was “inactive”.

For the molecule `COC(=O)c1c(NC(=O)CSc2nc3c(c(=O)n(C)c(=O)n3C)n2C(C)C)sc(C)c1C`, the Potency result was “inactive”.

Take `C[C@@H](C(=O)Nc1ccc2ccccc2c1)[C@@H]1C[C@@]1(C)[C@@H](NC(=O)c1cccnc1)c1ccccc1`: the Potency result is “inactive”.

For the molecule `CCCN(CCC)C(=O)C1c2ccccc2Oc2ccccc21`, the Potency was 12.6 µM (active).

As for `NC(=O)CSC1=Nc2ccccc2C2=NC(CCC(=O)NCc3ccc(F)cc3)C(=O)N12` (stereo not drawn), the Potency entry is “inactive”.

As for `CCc1ccc(NC(=O)CSc2nnc(-c3cnccn3)n2Cc2ccco2)cc1`, the Potency result is “inactive”.

As to `COc1ccccc1-c1nc(NCCNC(C)=O)c2ccccc2n1`, the Potency entry is “inactive”.

As for `CCc1ccc(NC(=O)CSc2nc3ccccc3c(=O)n2CCN2CCOCC2)cc1`, the Potency was 31.6 µM (active).

Turning to `Cc1ccc(NC(=O)CSc2nnc(-c3cnccn3)n2Cc2ccco2)cc1C`, the Potency entry was “inactive”.

As for `CC(C)N(CCNC(=O)c1ccc(-n2c(=O)c(=O)[nH]c3ccccc32)cc1)C(C)C`, the Potency result is “inactive”.

Regarding `C/C(=C\C(=O)c1ccccc1)Nc1cccc(O)c1`, the activation is 5.02% [at 11.4 µM] (inactive).

Consider `COCCCNC(=O)CSc1nc2ccc(N3CCOCC3)cc2c(=O)n1CCc1ccccc1`, for which the Potency result is “inactive”.

As for `COc1ccc(C2C3=C(OC(C)=O)c4ccccc4C3=Nc3c2c(=O)n(C)c(=O)n3C)cc1` (stereo not drawn), the Potency is 10 µM (active).

Turning to `Cc1ccc(S(=O)(=O)Cn2nnnc2CN2CCN(Cc3ccc4c(c3)OCO4)CC2)cc1`, the Potency entry was “inactive”.

For `CCCC(=O)Nc1ccccc1N1CCN(C(=O)c2ccccc2)CC1`, the Potency is 15.8 µM (active).

For the molecule `Nc1nonc1C(=O)NCCc1ccccc1`, the Potency result is “inactive”.

With `CO[C@H]1COC(=O)[C@H](Cc2ccccc2)NC(=O)C/C=C\[C@@H](C)[C@H](OC)COC(=O)C/C=C\[C@@H]1C`, the activation is 25.1% [at 11.4 µM] (inactive).

In the case of `O=C(COc1ccc2c3c(c(=O)oc2c1)CCC3)NC1CCCCC1`, the Potency result was “inactive”.

For the molecule `Nc1nonc1-c1nc2ccccc2n1Cc1ccc(F)cc1`, the Potency is 20 µM (active).

As for `Cc1ccc(C(=O)Nc2nnc(-c3ccncc3)s2)o1`, the Potency entry was “inactive”.

Take `CC1(C)CC(=O)C=C(NCCCNC2CCCCC2)C1`: the Potency result is “inactive”.

Take `COc1ccc(CC(=O)Nc2c3c(nn2-c2cccc(Cl)c2)CS(=O)C3)cc1` (stereo not drawn): the Potency result is “inactive”.

Turning to `CN1CCC(CNC(=O)c2ccc(-n3c(=O)c(=O)[nH]c4ccccc43)cc2)CC1`, the Potency entry is “inactive”.

Take `CN(C(=O)CSc1nnnn1-c1ccccc1)C1CCCCC1`: the Potency result was “inactive”.

For `COC(=O)c1ccc(C2C3=C(Nc4nnnn42)c2ccccc2OC3)cc1` (stereo not drawn), the Potency was 12.6 µM (active).

Consider `O=C(CC1CCCCC1)Nc1c2c(nn1-c1ccc(F)cc1)CS(=O)(=O)C2`, for which the Potency is 15.8 µM (active).

`C[C@@H]1O[C@@H](O[C@@H]2[C@@H](O)[C@H](OCCc3ccc(O)c(O)c3)O[C@H](CO[C@@H]3O[C@H](CO)[C@@H](O)[C@H](O)[C@H]3O)[C@H]2OC(=O)/C=C/c2ccc(O)c(O)c2)[C@H](O)[C@H](O)[C@H]1O`: the Potency result was “inactive”.

For the molecule `CC(C)CNC(=O)C1CCCN(S(=O)(=O)c2ccc(-n3cnnn3)cc2)C1` (stereo not drawn), the Potency entry was “inactive”.

`CCC(=O)c1cc2c(cc1NC(=O)c1cccs1)OCCO2`: the Potency result is “inactive”.

`C=CCn1c(COc2ccccc2)nnc1SCC(=O)NCC(=O)OCC`: the Potency entry was “inactive”.

Turning to `CC(=O)OCC1OC(C#Cc2ccccc2Cl)C=CC1OC(C)=O` (stereo not drawn), the activation was -0.512% [at 11.4 µM] (inactive).

For `O=C1C(c2ccccn2)=[N+]([O-])c2ccccc21`, the Potency result is “inactive”.

For the molecule `O=C(c1csnn1)N1CCC[C@@]2(CCN(Cc3nccs3)C2)C1`, the Potency was 3.98 µM (active).

On to `COc1ccccc1C(=O)C(O)c1ccccc1OC` (stereo not drawn), for which the Potency entry is “inactive”.

For the molecule `COc1ccc(CN2CC(C(=O)NCCN3CCN(c4ccccc4F)CC3)CC2=O)cc1` (stereo not drawn), the Potency entry was “inactive”.

For `CCSC(C)CC1C/C(=N/O)c2c(C)noc2C1` (stereo not drawn), the Potency result is “inactive”.

`Cc1cc(C)c(C#N)c(SCc2ccccc2C(=O)O)n1`: the Potency entry was “inactive”.

For `CC(Sc1nncn1C)C(=O)Nc1ccccc1-c1ccccc1` (stereo not drawn), the Potency result was “inactive”.

In the case of `O=C(c1csnn1)N1CCC[C@@]2(CCN(c3cccc(-c4ccccc4)c3)C2)C1`, the Potency result was “inactive”.

As to `c1ccc(Oc2ccccc2)cc1`, the Potency entry is “inactive”.

Regarding `CCC(c1nnnn1Cc1ccco1)N(CCc1ccccc1)Cc1cc2cccc(C)c2[nH]c1=O` (stereo not drawn), the Potency was 12.6 µM (active).

With `O=C(c1cc(C(F)(F)F)cc(C(F)(F)F)c1)N1CCC2(CCCN(Cc3ccncc3)C2)CC1`, the Potency result is “inactive”.

As for `S=c1c2[nH]cnc2ncn1CCSc1ncnc2nc[nH]c12`, the activation was -1.69% [at 11.4 µM] (inactive).

With `COc1cc(-c2nn3c(-c4cccc(C)c4)nnc3s2)cc(OC)c1OC`, the Potency result is “inactive”.

For the molecule `COC(=O)[C@@]1(Cc2ccc(F)cc2)[C@H]2c3cc(C(=O)N4CCCC4)n(C[C@H](O)CO)c3C[C@H]2CN1C(=O)c1ccccc1`, the Potency entry is “inactive”.

For `COc1ccc(-c2nc3cnc(N(C)C)nc3n(Cc3cccs3)c2=O)cc1`, the Potency entry was “inactive”.

As to `COc1ccc(OC)c(C(=O)c2coc3ccc(OC)cc23)c1`, the Potency was 10 µM (active).

On to `COc1cc(Cl)c(C)cc1NC(=O)CSc1nnc(-c2cccnc2)n1Cc1ccco1`, for which the Potency entry was “inactive”.

Turning to `Cc1ccc(C(=O)Nc2ccccc2C(=O)NC2CCCCC2)cc1S(=O)(=O)N1CCOCC1`, the Potency is 15.8 µM (active).

Take `CO[C@@H]1COC(=O)C/C=C\[C@H](C)[C@@H](NS(=O)(=O)c2ccc(C)cc2)COC(=O)C/C=C\[C@@H]1C`: the activation is 2.07% [at 11.4 µM] (inactive) and 4.9% [at 11.4 µM] (inactive).

With `COCCNC(=O)C(c1ccc(C)o1)N(Cc1cccs1)C(=O)c1snc(C(N)=O)c1N` (stereo not drawn), the Potency result is “inactive”.

In the case of `COc1ccc(OCc2cccc(C(=O)N3CCCC3)c2)cc1`, the Potency entry was “inactive”.

Consider `CCOC(=O)c1ccc(NC(=O)CS(=O)(=O)c2cn(CC)c3ccccc23)cc1`, for which the Potency result was “inactive”.

As for `COc1cccc([C@H](O)Cn2cc(-c3ccc(CON=C(C)C)cc3)nn2)c1`, the activation was 14.1% [at 11.4 µM] (inactive).

For the molecule `CC1CCCCN1CC(=O)NCc1ccc2c(c1)OCO2` (stereo not drawn), the Potency entry is “inactive”.

For the molecule `O=C(CSc1nnc(-c2cccnc2)n1Cc1ccco1)c1ccc(Cl)cc1`, the Potency result is “inactive”.

Turning to `N#CC1=C(N)OC2=C(C(=O)CCC2)C1C1CC=CCC1` (stereo not drawn), the Potency entry is “inactive”.

As for `O=C(CSc1nnc(-c2ccccc2)o1)N1CCOCC1`, the Potency entry is “inactive”.

`CCOC(=O)C(C(=O)OCC)C(C#N)c1ccccc1` (stereo not drawn): the Potency entry was “inactive”.

Consider `O=C(CSc1nnc(-c2cccs2)n1Cc1ccco1)c1ccc2c(c1)OCO2`, for which the Potency is 31.6 µM (active).

Consider `Cc1cccc(OCc2nnc(SCn3nnc4ccccc4c3=O)o2)c1`, for which the Potency was 25.1 µM (active).

Consider `O=c1c2ccccc2nnn1CSc1nc2sc3c(c2c(=O)n1CC1CCCO1)CCC3` (stereo not drawn), for which the Potency result was “inactive”.

With `O=C(CSc1nnc(-c2cccs2)n1-c1ccccc1)NCc1ccco1`, the Potency entry was “inactive”.

Turning to `C/C(CCN1CCCCc2nc(C)c(C)cc21)=N\O[C@@H](C)c1cn([C@@H]2COC[C@@H]2O)nn1`, the activation was 6.27% [at 11.4 µM] (inactive).

In the case of `Cn1c2c(c(=O)n(C)c1=O)CN(Cc1ccco1)CN2`, the Potency entry was “inactive”.

Regarding `CC(Sc1nc2ccccc2c(=O)n1Cc1ccco1)C(=O)c1ccccc1` (stereo not drawn), the Potency was 15.8 µM (active).

`CCC(c1nnnn1C1CCCC1)N1CCN(C(=O)c2ccco2)CC1` (stereo not drawn): the Potency result is “inactive”.

Regarding `O=C(NCc1ccccc1)[C@H]1C[C@@H]1[C@H](NP(=O)(c1ccccc1)c1ccccc1)c1ccccc1`, the Potency result was “inactive”.

As for `c1ccc(CSc2nnc(-c3ccco3)n2Cc2ccccc2)cc1`, the Potency was 15.8 µM (active).

Take `COC(=O)[C@@]1(Cc2ccccc2)[C@H]2c3cc(C(=O)N4CCCC4)n(Cc4ccc(C)o4)c3C[C@H]2CN1C(=O)c1ccccc1`: the Potency was 1.58 µM (active).

On to `NC(=O)COc1ccc2c3c(c(=O)oc2c1)CCCCC3`, for which the Potency result was “inactive”.

In the case of `O=C(Nc1nnc(CCc2ccccc2)s1)C1CCCO1` (stereo not drawn), the Potency entry is “inactive”.

As for `CCCOc1ccc(NC(=O)C2CCCNC2=O)cc1` (stereo not drawn), the Potency result is “inactive”.

As for `CCC(C)(C)NC(=O)C(c1cccn1C)N(Cc1ccc(C)cc1)C(=O)Cn1nnc2ccccc21` (stereo not drawn), the Potency is 15.8 µM (active).

Consider `COc1ccc(C(=O)NC(=O)CSc2nnc(-c3ccco3)n2-c2ccccc2)cc1`, for which the Potency entry was “inactive”.

In the case of `CC(C)(C)c1ccc(OC2C=CC(C#Cc3ccccc3)OC2CO)cc1` (stereo not drawn), the activation is 12.6% [at 11.4 µM] (inactive).

Take `CC(C)(C)n1nc2c(c1NC(=O)c1ccc(S(=O)(=O)N3CCCC3)cc1)CS(=O)C2` (stereo not drawn): the Potency entry was “inactive”.

With `COCCn1c(C)cc(C(=O)CSc2ncnc3sc4c(c23)CCC4)c1C`, the Potency entry was “inactive”.

For the molecule `CCOC(=O)c1nnn(-c2nc(OC)nc(N(C)C)n2)c1-c1ccccc1`, the Potency result was “inactive”.

As for `COc1ccc(-c2nc(CS(=O)CC(=O)N3CCc4ccccc4C3)c(C)o2)cc1` (stereo not drawn), the Potency result is “inactive”.

With `CC1CCN(C(=O)Cn2cc(C(=O)c3ccco3)c3ccccc32)CC1`, the Potency was 20 µM (active).

Turning to `CC(C)[C@H](CO)Nc1nc(Nc2cc(N)cc(Cl)c2)c2ncn(C(C)C)c2n1`, the Potency result was “inactive”.

On to `COC(=O)[C@@]1(Cc2ccc(OC)cc2)[C@H]2c3cc(C(=O)N4CCCC4)n(Cc4ccc(OC(F)(F)F)cc4)c3C[C@H]2CN1C(=O)c1ccccc1`, for which the Potency is 2.51 µM (active).

With `Cn1cccc1C1(C(F)(F)F)NCCNC1=O` (stereo not drawn), the Potency entry is “inactive”.

For the molecule `CC(=O)N1CCC2(CCCN(Cc3ccc(C#N)cc3)C2)CC1`, the Potency entry is “inactive”.
